Potency data for 1 compound are collected here from PubChem BioAssay AID2441 (National Center for Advancing Translational Sciences (NCATS), 2010).

Structures are written as SMILES. The list shows a part of the results. Records with an inconclusive call do not appear. The source made the active and inactive calls. Calls follow the shape of the dose curve; as a rule, active = well fitted inhibition curve with a large enough effect; inconclusive = small, poorly fitted or top-dose-only effect; inactive = flat fitted curve, though single readings scatter.

The assay can be described thus: Cell cycle validation with wells to cells screening paradigm. The conditions noted are these: HeLa cell cycle G2/M arrest, Hoechst DNA content imaging. The source says:
Understanding cell cycle regulation is a critical component in combating various diseases such as cancer. Proper execution of cell cycle activity is essential for processes such as cell growth, DNA replication, and mitosis and surveillance mechanisms function as cell cycle checkpoints at the G1, S, and G2/M phases. Thus, profiling agents which disrupt cancer cell division represents a large effort in oncology-based studies. Compound-induced cell cycle perturbations can be analyzed through changes in specific cell cycle phase markers, such as DNA content, using high content screening. […] Furthermore, recent imaging based studies have performed cell cycle analysis following compound treatment where phenotypic fingerprints for phases of the cell cycle were determined or concentration-response based testing of selected compounds and drugs was used to measure a phenotypic profile in a dose-dependent manner. […]
Reagents: 70% EtOH, Hoechst Stain, PBS Controls: 7.6 uM (final starting concentration) Vinblastine and 38.3 uM (final starting concentration) nocodazole were dispensed into columns 1 and 2, respectively, and titrated 1:2 in DMSO (16-point in duplicate). […] Plates were read on the Acumen eX3 system and concentration response curves were generated after the readings. […]
Consider `O=c1cc(-c2ccccc2)[nH]c2nc(Cl)ccc12`, for which the Potency was 2000 nM (active).
